This note sets out measurements from the supplement of paper PMC6763611.

In this assay the test system is Plasmodium falciparum NF54. Nature of the assay: growth inhibition relative to untreated control; higher = more inhibition. To be noted: 72 h. Summed up: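 P. falciparum NF54 ring stages (1% hematocrit, 1% parasitemia, 100 μL/well in 96-well half-area dark plates) were exposed for 72 h at 37 °C to single 5 μM or 1 μM doses of Pathogen Box compounds. The medium was minimal RPMI or minimal RPMI plus chorismate end-products (2.2 μM folate, 7.3 μM pABA, 7.3 μM pHBA, 111 μM tyrosine, 90 μM phenylalanine, tryptophan). Growth inhibition was read by SYBR Green, normalised to untreated controls, with uninfected erythrocytes as background.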

Setting [1] is: 1 µM, MM + chorismate end-products (CM screening medium).
[2] abbreviates: 5 µM, MM + chorismate end-products (CM screening medium).

With `Cc1ccc2oc(-c3cc(NC(=O)Cc4ccccc4)ccc3Cl)nc2c1`, the growth inhibition is < 0% under setting [1]; 6.84% (1 µM, minimal medium (MM)); 26.4% under setting [2]; < 0% (5 µM, minimal medium (MM)).
For the compound `CCN(CC)CCCN1CCN(C(=O)c2cccc(-c3noc(C(F)(F)F)n3)c2)CC1`, the growth inhibition reads like this: under setting [1], 86.3%; (1 µM, minimal medium (MM)) 84.9%; under setting [2], 95.3%; (5 µM, minimal medium (MM)) 87%.
Take `c1cncc(NCc2ccc(-c3cc4ccncc4cc3OC3CCNCC3)s2)c1`: the growth inhibition is 98.6% under setting [1]; 98% (1 µM, minimal medium (MM)); > 100% under setting [2]; 84.2% (5 µM, minimal medium (MM)).
`CC(C(=O)Nc1ccc2oc(-c3ccncc3)nc2c1)c1ccccc1` (stereo not drawn): the growth inhibition is 14.6% under setting [1]; < 0% (1 µM, minimal medium (MM)); < 0% under setting [2]; < 0% (5 µM, minimal medium (MM)).
For the compound `COc1cccc(NC(=O)c2c(NC(=O)c3cccnc3)sc3c2CCC3)c1`, the growth inhibition by setting is: under setting [1], 47.5%; (1 µM, minimal medium (MM)) 9.66%; under setting [2], 53.5%; (5 µM, minimal medium (MM)) 8.07%.
As for `O=C(COc1cccc(F)c1)Nc1nc(-c2ccccn2)cs1`, the growth inhibition under setting [1] was < 0%; the growth inhibition (1 µM, minimal medium (MM)) turned out to be 2.24%; the growth inhibition under setting [2] is < 0%; the growth inhibition (5 µM, minimal medium (MM)) was < 0%.
Turning to `CC(=O)N(CCN(C(=O)c1ccc(F)cc1)c1ccccc1)c1ccccc1`, the growth inhibition runs as follows: under setting [1], < 0%; (1 µM, minimal medium (MM)) < 0%; under setting [2], 20.2%; (5 µM, minimal medium (MM)) < 0%.
Regarding `COC(=O)c1cccc2oc(-c3cccc(OC)c3NC(=O)c3cc(-c4ccccc4)on3)nc12`, the growth inhibition is < 0% under setting [1]; < 0% (1 µM, minimal medium (MM)); < 0% under setting [2]; < 0% (5 µM, minimal medium (MM)).
As to `Nc1ccc(C(=O)Nc2ccc(-c3nc4ccccc4o3)cc2)cc1`, the growth inhibition runs as follows: under setting [1], 23.2%; (1 µM, minimal medium (MM)) 18.2%; under setting [2], 55.7%; (5 µM, minimal medium (MM)) 26.5%.
With `CN1CCN(c2nccc3nc(-c4ccc(F)c(F)c4)[nH]c23)CC1`, the growth inhibition under setting [1] came to 58.8%; the growth inhibition (1 µM, minimal medium (MM)) turned out to be 66.9%; the growth inhibition under setting [2] is > 100%; the growth inhibition (5 µM, minimal medium (MM)) was determined as 91.1%.
Take `CN1CCN(c2nccc3[nH]c(-c4cccc(F)c4)cc23)CC1`: the growth inhibition was < 0% under setting [1]; 58.4% (1 µM, minimal medium (MM)); 99% under setting [2]; 90% (5 µM, minimal medium (MM)).
In the case of `CCc1nc2ccccc2n1CC(O)COc1cc(C)ccc1Cl` (stereo not drawn), the growth inhibition reads like this: under setting [1], 31.1%; (1 µM, minimal medium (MM)) 36.8%; under setting [2], 98.5%; (5 µM, minimal medium (MM)) 61%.
